TMEM16A inh: TMEM16A chloride channel inhibitors, primary screen, cell-based, HTS. hit rate 1.2% among 310,000. Anoctamin-1 (Mus musculus), Q8BHY3. HEK293 TMEM16A/YFP iodide influx fluorescence, ionomycin. normalized B-score (activity score, 25-100; higher = stronger inhibition) at 10 µM;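 active = ratio plate-corrected score three or more library SD toward inhibition, starting fluorescence score within five deviations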;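 note: score derived from kinetic fluorescence span divided by baseline fluorescence per well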
TMEM16A act: TMEM16A chloride channel activators or potentiators, primary screen, cell-based, HTS | AID 623877, 2012 | hit rate 0.3% among 340,000 | B-score at 10 µM | Anoctamin-1 (Mus musculus), Q8BHY3 | HEK293 TMEM16A/YFP-H148Q/I152L, iodide quench fluorescence; stronger effect = lower value;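 active = fluorescence-ratio B-score plate-corrected deviation score at least 3 library SD below zero, with starting fluorescence score within 5 deviations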;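 note: channel opened by trigger with iodide after compound preincubation; score built on the fluorescence ratio of max minus min over baseline; more negative score means more quench and so TMEM16A activation or potentiation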
NOD2 RIPK2 PPI: NOD2-RIPK2 binding disruptors in cells, primary screen, fluorescence, CHO cells, BLA complementation. Receptor-interacting serine/threonine-protein kinase 2 (Homo sapiens), O43353. CCF4 ratio. inhibition, % at 4.98 µM. hit rate 0.38% among 360,000. AID 624267, 2012; in the data active = inhibition above about 21%;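 note: 0% = vehicle only and 100% = reference blocker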
TLR9-MyD88 inh: inhibitors of TLR9-MyD88 association in cells, primary screen, cell-based, CHO, BLA complementation, fluorescence | CCF4 FRET ratio | hit rate 0.21% among 340,000 | AID 504734, 2011 | inhibition, % at 4.98 µM;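 active = inhibition above the mean over all tested compounds plus 3 SD, cut at about 21% in these data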;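 note: 0% = DMSO only wells and 100% = clavulanate BLA inhibitor control wells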
Target sequence (Q99836 whole entry, looked up): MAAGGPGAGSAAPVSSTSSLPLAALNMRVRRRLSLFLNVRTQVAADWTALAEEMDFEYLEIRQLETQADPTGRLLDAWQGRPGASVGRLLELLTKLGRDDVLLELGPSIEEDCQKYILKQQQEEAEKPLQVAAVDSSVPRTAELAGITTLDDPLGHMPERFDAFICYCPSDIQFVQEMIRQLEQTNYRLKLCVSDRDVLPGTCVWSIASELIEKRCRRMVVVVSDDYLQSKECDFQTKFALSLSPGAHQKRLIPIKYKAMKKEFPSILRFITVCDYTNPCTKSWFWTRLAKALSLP
Target sequence (Q9NR96 whole entry, looked up): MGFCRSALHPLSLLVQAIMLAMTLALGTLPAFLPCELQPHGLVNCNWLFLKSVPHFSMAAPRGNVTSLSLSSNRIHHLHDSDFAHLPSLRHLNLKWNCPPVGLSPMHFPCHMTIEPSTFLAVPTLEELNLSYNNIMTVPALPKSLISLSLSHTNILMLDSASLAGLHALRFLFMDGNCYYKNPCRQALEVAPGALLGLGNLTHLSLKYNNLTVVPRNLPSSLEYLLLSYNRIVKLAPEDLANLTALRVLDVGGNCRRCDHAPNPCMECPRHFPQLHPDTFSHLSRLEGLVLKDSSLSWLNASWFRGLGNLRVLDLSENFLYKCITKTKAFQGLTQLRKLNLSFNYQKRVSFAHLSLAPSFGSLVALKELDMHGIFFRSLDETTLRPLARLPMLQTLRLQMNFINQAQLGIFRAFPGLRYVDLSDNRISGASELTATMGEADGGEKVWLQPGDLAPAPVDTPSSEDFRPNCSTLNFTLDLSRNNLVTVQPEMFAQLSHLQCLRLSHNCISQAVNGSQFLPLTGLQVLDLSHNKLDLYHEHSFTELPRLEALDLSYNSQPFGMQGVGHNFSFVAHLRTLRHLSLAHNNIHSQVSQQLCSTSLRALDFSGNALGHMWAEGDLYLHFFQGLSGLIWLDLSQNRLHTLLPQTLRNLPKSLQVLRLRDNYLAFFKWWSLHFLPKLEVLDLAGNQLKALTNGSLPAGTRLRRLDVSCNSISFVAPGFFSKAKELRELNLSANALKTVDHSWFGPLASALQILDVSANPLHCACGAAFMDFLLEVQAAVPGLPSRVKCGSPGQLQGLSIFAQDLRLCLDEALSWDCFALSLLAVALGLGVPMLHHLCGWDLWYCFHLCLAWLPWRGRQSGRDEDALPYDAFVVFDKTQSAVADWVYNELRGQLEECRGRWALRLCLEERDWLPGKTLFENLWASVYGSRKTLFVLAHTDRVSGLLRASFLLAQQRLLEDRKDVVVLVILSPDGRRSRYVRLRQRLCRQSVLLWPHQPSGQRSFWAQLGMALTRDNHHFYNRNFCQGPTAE
HTR2A ag: mouse Htr2a agonists via beta-arrestin recruitment, primary screen, cell-based, luminescence; activation, % at 7.6 µM; hit rate 0.66% among 360,000; CHO-K1 mHTR2A beta-arrestin complementation; percent of 30 µM serotonin response;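 active = activation above a run cutoff, the mean activation of all tested compounds plus 3 SD, cut at about 14% in these data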;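 note: 0% = plate median of compound wells and 100% = 30 µM serotonin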
TLR4-MyD88 BLA: inhibitors of TLR4-MyD88 association in cells, primary screen, cell-based, HeLa CL3-4, BLA complementation, FRET ratio | inhibition, % at 8.4 µM | Toll-like receptor 4 (Homo sapiens) + Myeloid differentiation primary response protein … | HeLa CL3-4 TLR4/MyD88 BLA complementation | hit rate 0.18% among 200,000; in the data active = inhibition above about 25%;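 note: 0% = vehicle and 100% = reference inhibitor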
MOR ag counter: OPRM1 agonists via beta-arrestin recruitment, confirmation, counter-screen for mouse HTR2A agonist project, cell-based, luminescence, single concentration; shares compounds with HTR2A ag; U2OS OPRM1 beta-arrestin PathHunter; DMSO 0%, DAMGO 9.3 µM 100%; activation, % at 9.3 µM; hit rate 5.3% among 2,300; AID 624380, 2012;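 active = mean activation above the mean of DMSO-only wells plus 3 SD, cut at about 0.5% in these data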
HTR2A ag conf: mouse HTR2A agonists, beta-arrestin recruitment, confirmation, cell-based, luminescence, CHO-K1 PathHunter, triplicate; activation, % at 7.6 µM; DMSO 0%, 30 µM serotonin 100%; shares compounds with HTR2A ag; hit rate 19% among 2,300;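 active = mean activation across triplicates above the hit threshold derived in the original primary screen, cut at about 15% in these data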
* = called active by the depositor; i = inactive; / = not tested or not shown. In the library only some 2.4% were active in any assay of this set; here they are far more common.

SMILES	TMEM16A inh	TMEM16A act	NOD2 RIPK2 PPI	TLR9-MyD88 inh	HTR2A ag	TLR4-MyD88 BLA	MOR ag counter	HTR2A ag conf
OCC1OC(n2ccc3c(NO)ncnc32)C(O)C1O (configuration not stated)	/	i	-17	2	18*	/	0	13
Cc1ccc2nc(SCC(=O)c3ccc(Cl)s3)[nH]c2c1	i	i	6	7	-4	14	/	/
Cc1ccc2c(C)c(C(=O)Nc3c(C)n(C)n(-c4ccccc4)c3=O)oc2c1C	i	i	-16	0	17*	1	0	40*
CCC(=O)N1CCN(C(=O)CC)C1c1ccccc1	i	i	5	10	0	8	/	/
CCCN(CC1CC1)C(=O)CSc1ncnc2sc(C)c(C)c12	i	i	-4	-4	3	-1	/	/
CCN1C(C#N)=C(C#N)N=C(C)CC1(C)C	i	i	-3	3	25*	15	0	-4
CCOC(=O)N1CCN(Cc2ccc3c(c2)OCO3)CC1	i	i	-1	-2	37*	/	-1	107*
C=CCOC(=O)COc1ccc2c3c(c(=O)oc2c1)CCCC3	/	/	-4	3	16*	/	-1	-3
CCCOC(=O)c1ccc(NC(=O)CC(C)(C)C)cc1	i	i	-7	-5	-2	4	/	/
COC(=O)C1CCN(C(=O)c2ccc(Cl)c(S(=O)(=O)NCc3ccco3)c2)CC1	/	i	-1	-8	1	/	/	/
C[C@@H]1CN([C@H](C)CO)C(=O)c2cc(NS(=O)(=O)c3ccc(F)cc3)ccc2O[C@@H]1CN(C)Cc1ccc(Cl)c(Cl)c1	/	/	11	3	21*	/	0	7
Cc1c(C(=O)NCc2ccccn2)sc(=O)n1Cc1ccc(-c2ccccc2)cc1	/	/	-93	/	25*	/	-1	-4
O=c1[nH]c2cc(C(F)(F)F)ccc2n1-c1cc(C(F)(F)F)ccc1O	i	i	2	-2	15*	/	0.6*	3
O=C(Nc1ccc2c(c1)CCO2)Nc1nnc([C@H]2C[C@H](O)[C@@H](CO)O2)s1	/	/	9	/	-1	/	/	/
CCN(CC(=O)Nc1ccccc1C(F)(F)F)C(=O)CN1C(=O)NC2(CCCCC2)C1=O	i	i	-12	-11	17*	/	-1	-4
Cc1cc(Cl)cc(C)c1OCCNCc1ccccc1	i	i	2	5	21*	/	0	11
O=C(NC1CCCCC1)N1CCNCC1	i	i	1	-4	14*	/	-1	-2
CCOC(=O)C1CCN(C(=O)CN2C(=O)CSc3ccc(S(=O)(=O)N4CCOCC4)cc32)CC1	i	i	-4	-3	35*	/	0	-1
O=C(COC(=O)/C=C/c1cccc(C(F)(F)F)c1)NC(=O)NC1CCCC1	/	i	-6	-5	16*	/	0	-3
Cc1ccc(O)c(NC(=O)Cc2ccc3ccccc3c2)c1	i	i	4	-7	-3	/	/	/
O=S1(=O)CCOC[C@H](CC2CCCCC2)N1Cc1cccc(Cl)c1	i	i	-3	1	1	/	/	/
CC(OC(=O)c1ccccc1Br)C(=O)Nc1nc(-c2cccc([N+](=O)[O-])c2)cs1 (configuration not stated)	i	i	-5	9	17*	-7	0	-4
O=C(N/N=C/c1ccc(OCCCF)cc1)c1ccc(C(F)(F)F)cc1	i	i	-12	4	-3	-21	/	/
O=C1CC(c2cccc(Cl)c2)C(n2cncn2)C(=O)C1C1NCCc2ccccc21 (configuration not stated)	i	i	-1	-4	16*	10	-1	-4
Cc1cc(C)nc(CCNC(=O)CC2C(=O)NCCN2Cc2ccccc2)n1 (configuration not stated)	i	i	8	-7	4	/	/	/
SMILES	TMEM16A inh	TMEM16A act	NOD2 RIPK2 PPI	TLR9-MyD88 inh	HTR2A ag	TLR4-MyD88 BLA	MOR ag counter	HTR2A ag conf
O=C(/C=C/c1ccc(Cl)c([N+](=O)[O-])c1)Nc1ccc(N2CCCC2)c(Cl)c1	i	i	-8	-3	4	11	/	/
Cc1ccc(-n2nc3c(=O)n(CCCC(=O)NCc4ccccc4F)nc(C)c3c2C)cc1	i	i	3	-1	-2	/	/	/
CC(C)(C)c1ccc(O)c(N=Cc2cc(Br)ccc2O)c1	i	i	-3	-7	49*	-4	0	2
CC(C)(C)n1nnnc1C(c1cc2ccccc2o1)N(CCC#N)Cc1ccccc1 (configuration not stated)	/	/	-4	/	42*	/	-1	-6
O=C(Nc1c(F)cc(F)cc1Br)c1cc(-c2ccco2)on1	i	i	-3	-2	3	4	/	/
O=C(Nc1ccc2c(c1)OCCO2)C(CCc1ccccc1)N(Cc1ccccc1)Cc1ccccc1 (configuration not stated)	/	/	-13	/	18*	/	-1	-6
COCC(=O)Oc1c(Sc2ccccc2[N+](=O)[O-])c(C)nn1C(C)(C)C	i	i	1	-1	1	-5	/	/
COC(=O)[C@@H]1C[C@@]2(O)[C@H](O)[C@H](O)[C@H](O)C[C@H]2N1CC(c1ccccc1)c1ccccc1	i	i	-15	-3	20*	/	-1	0
CN(C)[C@@H]1CCC[C@@H]1OC(=O)C(c1ccccc1)c1ccccc1	i	i	1	2	-5	2	/	/
CC1(C)CC[C@]2(C(=O)O)CC[C@]3(C)C(=CCC4[C@]56CC[C@@](O)(OC5)C(C)(C)C6CC[C@]43C)C2C1 (some centres not stated)	/	/	-9	/	4	/	/	/

Screening results: PubChem, several laboratories
